Results reported in PubChem BioAssay (NCATS).
Results filed as inconclusive are left out. Values without a mark were called inactive. The source made the active and inactive calls. The call rests on the fitted dose curve; in most records, active means well fitted inhibition curve with a large enough effect; inconclusive means small, poorly fitted or top-dose-only effect; inactive means flat fitted curve, though single readings scatter. Where a SMILES comes first, the peptide text is derived from it. [ ]: non-standard residue; d: D form.

test: Primary qHTS for inhibitors of nuclear receptor binding SET domain protein 2 (NSD2) in an isogenic RCH-ACV NSD2 p.E1099K mutant (9B) (AID 1645876); details: RCH-ACV (leukaemia line) NSD2 E1099K (9B) viability, CellTiter-Glo, 72 h; series mostly up to 44.9 µM; activity change, negative = viability loss: at the top concentration; further: nearly all actives have a fitted effect of over 70% in size
On the % scale 0 is the no-effect control and ±100 the full control effect.

Going from `CC1(C)CC[C@]2(C(=O)O)CC[C@]3(C)C(=CCC4[C@@]5(C)CCC(O[C@@H]6OC[C@H](O)[C@H](O)[C@H]6O[C@@H]6O[C@H](CO)[C@@H](O)[C@H](O)[C@H]6O)[C@@](C)(CO)C5CC[C@]43C)[C@@H]2C1` (some centres undefined) to `CC1(C)CC[C@]2(C(=O)O[C@@H]3O[C@H](CO)[C@@H](O)[C@H](O)[C@H]3O)CC[C@]3(C)C(=CCC4[C@@]5(C)C[C@@H](O)[C@H](O)[C@@](C)(CO)C5CC[C@]43C)C2C1` (some centres undefined), the “activity change, negative = viability loss” value rises from -4.84% [at 17.3 µM] to 3.12% [at 17.3 µM].

Going from `COC(=O)[C@]12C(=O)C(C)=C(O)[C@@]1(C)C(C)=CC1[C@@]34CC[C@@H](OC(C)=O)C(C)(C)C3[C@H](C[C@]12C)OC4=O` (some centres undefined) to `CC(C)CC(=O)OC[C@H]1O[C@@](COC(=O)CC(C)C)(O[C@H]2O[C@H](CO)[C@@H](O)[C@H](O)[C@H]2O)[C@@H](OC(=O)CC(C)C)[C@@H]1OC(=O)CC(C)C`, the “activity change, negative = viability loss” value falls from -1.74% [at 17.3 µM] to -25.9% [at 17.3 µM].

Compared with `C[C@]1(OC(=O)/C=C/c2ccccc2)C[C@H](O)[C@]2(O)C=CO[C@@H](O[C@@H]3O[C@H](CO)[C@@H](O)[C@H](O)[C@H]3O)C12` (some centres undefined), `C=CCc1ccc(O[C@@H]2O[C@H](CO[C@@H]3O[C@@H](C)[C@H](O)[C@@H](O)[C@H]3O)[C@@H](O)[C@H](O)[C@H]2O)cc1` is higher in “activity change, negative = viability loss” value: -3.59% [at 17.3 µM] for the first, 2.25% [at 17.3 µM] for the second.

Compared with `OC[C@H]1O[C@@H](OC(CCCCc2ccc(O)cc2)CCc2ccc(O)cc2)[C@H](O[C@@H]2OC[C@](O)(CO)[C@H]2O)[C@@H](O)[C@@H]1O` (some centres undefined), `C=CC(C)(CC/C=C(\C)CC/C=C(\C)CC(O)/C=C(\C)C(=O)O)O[C@@H]1O[C@H](CO)[C@@H](O)[C@H](O)[C@H]1O[C@@H]1O[C@H](CO)[C@@H](O)[C@H](O)[C@H]1O` (some centres undefined) is lower in “activity change, negative = viability loss” value: -4.39% [at 17.3 µM] for the first, -10.1% [at 17.3 µM] for the second.

With `CCC[C@@H]1C[C@@H](C(=O)N[C@@H]([C@H]2O[C@H](SC)[C@H](OP(=O)(O)O)[C@@H](O)[C@H]2O)[C@H](C)Cl)N(C)C1` the “activity change, negative = viability loss” value was 4.48% [at 17.3 µM].

First: NC1CCC(N[C@@H]2C[C@H]2c2ccccc2)CC1 (some centres undefined)
Second: CN1C(=O)c2ccccc2-n2c(nc3ccccc3c2=O)[C@@]12O[C@H]2c1ccccc1
The “activity change, negative = viability loss” value of the first is higher: -3.1% for the first, -8.15% for the second.

Compared with `C=C1CC[C@H]2[C@@](C)(CCC[C@@]2(C)C(=O)O)[C@@H]1CCC(C)CCO` (some centres undefined), `C=C[C@H]1[C@H](O[C@@H]2O[C@H](CO)[C@@H](O)[C@H](O)[C@H]2O)OC=C2C(=O)OCC[C@]21O` is higher in “activity change, negative = viability loss” value: -21.8% for the first, -15% for the second.

First: COc1cc2c(cc1O)C1(OC)Cc3ccc4c(c3C1N(C)CC2)OCO4 (centres undefined)
Second: COc1ccc(C2=CC(=O)OC2Cc2ccc(O)cc2)c(O)c1 (centres undefined)
The “activity change, negative = viability loss” value of the first is higher: 4.56% for the first, -12.8% for the second.

In the case of `C=C1C(=O)OC2CC(C)=C(C(C)CCCO[C@@H]3O[C@H](CO)[C@@H](O)[C@H](O)[C@H]3O)C(O)C12` (some centres undefined), the “outcome” value is reported as “inactive [at 17.3 µM]”.
With `CC1(C)CC2C3=CCC4C5(C)CCC(OC6OC(CO)C(O)C(OC7OC(CO)C(O)C(OC8OC(CO)C(O)C(OC9OC(COC%10OC(CO)C(O)C(O)C%10O)C(O)C(O)C9O)C8O)C7O)C6O)C(C)(C)C5CCC4(C)C3(C)CCC2(C(=O)O)CC1O` (centres undefined) the outcome was “inactive [at 9.23 µM]”.
In the case of `C/C=C/C=C/C(CC(=O)O)Nc1ccc(C=O)cc1` (centres undefined), the “outcome” value is reported as “inactive”.
In the case of `O=C(O)CCc1cc2ccoc2cc1O[C@@H]1O[C@H](CO[C@@H]2OC[C@](O)(CO)[C@H]2O)[C@@H](O)[C@H](O)[C@H]1O`, the “outcome” value is reported as “inactive [at 17.3 µM]”.
With `COC(=O)CC[C@@H](C)[C@H]1CC[C@H]2[C@@H]3CC(=O)[C@H]4C[C@H](OC(C)=O)CC[C@]4(C)[C@H]3CC[C@]12C` the “outcome” value was “inactive”.
In the case of `CC(=O)N[C@H](Cc1ccc(O)cc1)C(=O)N[C@H](CCCN=C(N)N)C(=O)N[C@H](Cc1ccccc1)C(N)=O` (Ac-[dY]-[dR]-[dF]-NH2), the “outcome” value is reported as “inactive”.

First: C[C@@H]1O[C@@H](O[C@H]2[C@H](O[C@H]3[C@H](O[C@H]4CC[C@@]5(C=O)C(CC[C@]6(C)C5CC=C5C7CC(C)(C)C[C@@H](O)[C@]7(C)CC[C@]56C)C4(C)C)O[C@H](C(=O)O)[C@@H](O)[C@@H]3O)OC[C@@H](O)[C@@H]2O)[C@H](O)[C@H](O)[C@H]1O (some centres undefined)
Second: C[C@@H]1O[C@@H](O[C@H]2[C@H](O)[C@@H](O)[C@H](OC[C@H]3O[C@@H](OC(=O)[C@]45CCC(C)(C)C[C@H]4C4=CCC6[C@@]7(C)C[C@H](O)[C@H](O[C@@H]8O[C@H](CO)[C@@H](O)[C@H](O)[C@H]8O)[C@@](C)(C(=O)O)C7CC[C@@]6(C)[C@]4(C)CC5)[C@H](O[C@@H]4O[C@H](CO)[C@@H](O)[C@H](O)[C@H]4O)[C@@H](O)[C@@H]3O)O[C@@H]2CO)[C@H](O)[C@H](O)[C@H]1O (some centres undefined)
The activity change, negative = viability loss of the first is higher: -2.85% [at 9.23 µM] for the first, -12.2% [at 9.23 µM] for the second.

With `CO/N=C(/C(=O)N[C@@H]1C(=O)N2C(C(=O)O)=C(CSC(=O)c3ccco3)CS[C@H]12)c1csc(N)n1` the Potency was “inactive”.
